# Source: PubChem (National Center for Advancing Translational Sciences (NCATS))
# Only some compounds are listed: those with a hit (about 9.3% of all), similar ones and a draw of the others.
# ELG1 DNA repair: blocks ELG1-dependent DNA repair in HEK293T cells; actives 2.3% (n = 330,000); Potency, µM (top dose mostly 46.1 µM), most hits filed as inhibitors; HEK293T ELG1-luciferase reporter, luminescence, 16 h; DNA damage induced by 5-fluorouridine; also: nearly all actives have a fitted effect of over 55% in size
#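 Luminescence from the luciferase reporter, measured 30 min after ONE-Glo reagent at room temperature, was the read-out. Beforehand, 2,000 cells per well were exposed for 16 hr at 37 °C to 5-fluorouridine together with compound or vehicle.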
# ELG1 genotox: induces genotoxicity in HEK293T cells with luciferase-tagged ELG1; HEK293T ELG1-luciferase reporter, luminescence, 16 h; Potency, µM (titrated, usually from 46 µM), usual class: activators; actives 1.3% (n = 330,000); also: nearly all actives have a fitted effect of over 60% in size
#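 HEK293T cells expressing luciferase-tagged ELG1 were exposed to compound or DMSO vehicle for 16 hr at 37 °C and 5% CO2. Luciferase activity was then measured with ONE-Glo after 30 min at room temperature.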
# NPC1 prom act: activates the NPC1 promoter | actives 2.4% (n = 320,000) | Potency, µM (titrated, usually from 9.22 µM), most hits filed as activators | Huh7 NPC1 promoter luciferase reporter, 24 h; also: nearly all actives have a fitted effect of over 60% in size
#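 Compounds in DMSO were transferred onto Huh7 NPC1-luciferase reporter cells pre-incubated 2 h; after 24 h at 37 °C, Amplite reagent was dispensed and luminescence recorded 10 min later.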
# SMN2 splice up: increases expression of the SMN2 splice variant; Potency, µM (doses to about 46.1 µM), usual class: activators; AID 1458; HEK293 SMN2-luciferase splicing reporter, luminescence, 30-36 h; actives 2.8% (n = 210,000); also: nearly all actives have a fitted effect of over 55% in size
#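 HEK293 cells carry an SMN2 minigene-luciferase reporter in which exon 7 inclusion puts luciferase in frame. Cells were seeded at 2000 cells/well, attached for 10-12 hours, then exposed to compounds for 30-36 hours at 37C before ONE-Glo luminescence.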
# Rab9 promoter act: activates the Rab9 promoter. Huh7 Rab9 promoter-luciferase reporter, luminescence, 24 h. actives 2.8% (n = 320,000). Potency, µM (top dose mostly 9.22 µM), most hits filed as activators; also: nearly all actives have a fitted effect of over 60% in size
#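 Stable Rab9-luc Huh7, 1500 cells/well, 2 h settle; cmpd in DMSO, 24 h, 37 °C/5% CO2; luciferase reagent 10 min RT; luminescence.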
# FLuc counter: firefly luciferase modulation, counter-screen for miR-21 project | P08659 | actives 6.9% (n = 360,000) | AID 588342 | Potency, µM (series often up to 57.5 µM), actives largely listed as inhibitors | purified FLuc, Km substrates, luminescence inhibition; also: nearly all actives have a fitted effect of over 55% in size
# Target sequence (P08659 whole entry, looked up): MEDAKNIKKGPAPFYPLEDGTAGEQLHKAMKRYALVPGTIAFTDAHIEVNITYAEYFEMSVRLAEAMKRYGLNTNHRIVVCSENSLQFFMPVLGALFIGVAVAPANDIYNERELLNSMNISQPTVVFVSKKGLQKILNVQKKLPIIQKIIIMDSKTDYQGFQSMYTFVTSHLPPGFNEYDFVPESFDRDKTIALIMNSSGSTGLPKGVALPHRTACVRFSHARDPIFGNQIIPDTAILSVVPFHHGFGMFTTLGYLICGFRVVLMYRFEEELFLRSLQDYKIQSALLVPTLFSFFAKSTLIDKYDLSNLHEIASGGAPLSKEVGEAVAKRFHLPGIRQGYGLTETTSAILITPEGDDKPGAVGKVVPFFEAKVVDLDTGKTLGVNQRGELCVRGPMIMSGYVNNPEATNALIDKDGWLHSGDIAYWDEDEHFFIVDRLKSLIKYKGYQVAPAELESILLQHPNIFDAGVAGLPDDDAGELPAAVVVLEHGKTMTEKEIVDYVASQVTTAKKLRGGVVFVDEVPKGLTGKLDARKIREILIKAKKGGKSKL
#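 Purified P. pyralis luciferase (10nM final) with 10uM D-luciferin and 10uM ATP (Km levels) in 50mM Tris acetate pH 7.5, 10mM Mg acetate, 0.01% Tween-20, 0.05% BSA; qHTS 6-point titration, ~60 µM downward; luminescence read.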
# Numbers stand for hits; – = inactive; ? = inconclusive; · = no result shown; [ ] = another dose, or the depositor's remark. Calls follow the shape of the dose curve; as a rule, active = well fitted curve in the direction sought with a large enough effect; inconclusive = small, poorly fitted or top-dose-only effect, or another doubt; inactive = no such curve, though single readings can be large; an effect the other way counts as inactive or inconclusive.
SMILES,ELG1 DNA repair,ELG1 genotox,NPC1 prom act,SMN2 splice up,Rab9 promoter act,FLuc counter
COc1ccc(NCC(=O)N/N=C/c2ccc3c(c2)OCCO3)cc1,–,–,–,?,–,19µM
c1ccc2c(c1)CCN(c1ncnc3nc[nH]c13)C2,–,–,–,–,–,–
O=C(O)Cc1sc(Nc2cccc3ccccc23)nc1-c1ccc(F)cc1,–,–,–,·,–,?
O=C(Oc1cccc2c(=O)[nH]ccc12)c1ccccc1,–,–,–,–,–,–
COc1ccc(NC(=O)c2cccnc2Cl)c(S(=O)(=O)N2CCOCC2)c1,–,–,–,–,–,–
Cc1ccccc1CSc1ccc(-c2ccc3c(c2)OCO3)nn1,?,?,–,·,?,7.6µM
CC1CCN(S(=O)(=O)c2ccc3c(c2)N(CC(=O)NCCCN2CCCC(C)C2)C(=O)CS3)CC1 (centres undefined),?,–,–,·,–,–
Cc1ccc(NC(=O)CCC(=O)NNC(=O)C(c2ccccc2)c2ccccc2)c(C)c1,–,–,–,–,–,–
Cc1ccc(NC(=O)O/N=C/c2ccc(N(C)C)cc2)cc1,?,–,?,·,–,12µM
O=C(O)Cn1cc(/C=N/Nc2ccc([N+](=O)[O-])cn2)c2ccccc21,–,–,–,·,–,13µM
O=C(CSc1nnc(-c2ccc(Cl)cc2)n1-c1ccc(Cl)cc1)N/N=C/c1ccccc1C(=O)O,–,–,–,·,–,–
CC(=O)c1csc(Nc2ccccc2Cl)n1,?,?,3.2µM,·,2.8µM,19µM
NC(=O)C1=NOC(CNc2ncc(C(F)(F)F)cc2Cl)C1 (centres undefined),?,23.1µM,–,–,?,?
C=CCSC1=NC(=O)/C(=C/c2cccs2)S1,–,?,–,–,–,19µM
COc1ccccc1C(=O)NCC(=O)NC(C)CCc1ccccc1 (centres undefined),–,–,–,·,–,3.01µM
CCCN1CCC(NC(=S)Nc2cccc(Cl)c2Cl)CC1,–,–,–,–,–,–
Cn1nccc1C(=O)Nc1ccc(OC(=O)c2ccnn2C)cc1,23µM,–,–,–,–,–
O=C(OCC(=O)N1CCC(Cc2ccccc2)CC1)c1ccc[nH]c1=O,–,–,–,–,–,–
Cc1cc(C)n(CCc2nc(-c3ccc(-c4ccccc4)cc3)cs2)n1,?,?,–,–,–,6.7µM
CN(C)C1=NC[C@H](Cc2ccccc2)N1CCCC1CCCCC1,–,–,–,·,–,–
Cc1ccc(Nc2cc(C)nc(-c3ccccc3O)n2)cc1,?,?,–,–,–,24µM
CC(C)(Oc1ccc(CCNC(=O)c2ccc(-c3ccc(Cl)cc3)o2)cc1)C(=O)O,–,–,–,–,–,24µM
COc1cc(NC(=O)CSc2nc(-c3ccccc3)no2)cc(OC)c1,·,·,·,·,·,–
CC1(C)CC(=O)C2=C(C1)N=C1c3ccccc3C(=O)C1C2c1ccc(Cl)cc1 (centres undefined),?,–,–,–,–,–
O=C(NNC(=O)c1ccccc1F)c1ccc2nc[nH]c2c1,?,?,–,·,–,?
SMILES,ELG1 DNA repair,ELG1 genotox,NPC1 prom act,SMN2 splice up,Rab9 promoter act,FLuc counter
Nc1nc(CN2CCN(c3ccccc3F)CC2)nc(Nc2ccc3c(c2)OCCO3)n1,23.1µM,–,–,–,–,–
Cn1c(N)c(C(=O)COC(=O)c2cc(C3CC3)nc3ccccc23)c(=O)n(C)c1=O,?,–,–,–,–,–
O=C(NCc1ccco1)c1cc(-c2ccc3c(c2)OCO3)on1,?,?,2.5µM,?,4µM,?
Cc1ccc2nc(NC(=O)CN3C(=O)C4CC=CCC4C3=O)sc2c1 (centres undefined),?,–,–,–,–,11µM
Fc1ccccc1OCCn1c(=S)[nH]c2ccccc21,–,–,–,·,–,–
Brc1ccc(-c2nc3ccccc3s2)s1,?,?,?,14µM,1.6µM,1.1µM
O=C(COC(=O)C12CC3CC(CC(C3)C1)C2)Nc1ccccc1F,?,–,–,–,–,10.7µM
COc1ccccc1NC(=O)c1c[nH]c2ccccc12,?,?,?,·,–,21.3µM
Cc1cc(=O)oc2cc(OC(C)C(=O)N3CCOCC3)ccc12 (centres undefined),–,–,–,–,–,–
